# Reference: PubChem BioAssay AID1851 (National Center for Advancing Translational Sciences (NCATS), 2009)
# Several values for one entry are separate records, joined by “and”; a condition that tells them apart may be missing. Equal entries are not always repeated. In all, about 16,000 compounds went through this assay and about 5,700 (36%) were called active. Inconclusive results (about 24%) are left out. Calls follow the shape of the dose curve; as a rule, active = well fitted curve in the direction sought with a large enough effect; inconclusive = small, poorly fitted or top-dose-only effect, or effect the other way; inactive = no such curve, though single readings can be large or run the other way. The list shows a part of the results.
# Molecular target: Cytochrome P450 1A2 (Homo sapiens) (UniProt P05177)
# Sequence (P05177 whole entry, looked up): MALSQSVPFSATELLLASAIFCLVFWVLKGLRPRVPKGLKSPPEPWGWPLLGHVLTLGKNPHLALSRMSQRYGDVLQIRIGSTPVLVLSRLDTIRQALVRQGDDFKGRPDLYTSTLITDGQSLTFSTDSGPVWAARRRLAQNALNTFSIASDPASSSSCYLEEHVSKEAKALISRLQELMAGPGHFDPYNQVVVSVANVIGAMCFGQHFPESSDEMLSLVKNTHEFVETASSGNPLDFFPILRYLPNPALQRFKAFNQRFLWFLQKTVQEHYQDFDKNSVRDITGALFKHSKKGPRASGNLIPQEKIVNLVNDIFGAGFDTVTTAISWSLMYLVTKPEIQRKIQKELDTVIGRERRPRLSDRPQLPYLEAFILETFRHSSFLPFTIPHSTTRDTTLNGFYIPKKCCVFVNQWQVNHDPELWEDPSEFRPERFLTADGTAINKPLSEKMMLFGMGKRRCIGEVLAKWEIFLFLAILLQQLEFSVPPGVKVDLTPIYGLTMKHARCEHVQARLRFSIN
# Assay: Cytochrome panel assay with activity outcomes
# Settings: recombinant CYP, pro-luciferin dealkylation, luminescence, p450-cyp1a2; series mostly up to 57.1 µM
# % is scaled to controls: 0 for no effect and ±100 for the full control effect.
Structure (SMILES),AC50,"activity, negative = inhibition"
COc1ccc(COc2ccsc2C(=O)Nc2ccc(Cl)c(Cl)c2)cc1,3.16 µM (active),
O=C(c1ccc2c(=O)n(CC3CCCO3)c(=S)[nH]c2c1)N1CCN(c2ccccc2)CC1 (centres undefined),inactive,
CC(C)(C)c1nc(SCC(=O)Nc2ccc(N3CCOCC3)cc2)c2ccccc2n1,inactive,
COc1ccc(COC(=O)N/N=C2/C[C@@H](O)[C@@H](O)[C@@H]3[C@@H]4C(=O)N(c5cccc(Oc6ccccc6)c5)C(=O)[C@H]4CC[C@H]23)cc1,,3.29% [at 11.4 µM] (inactive)
c1ccc(SCCc2ccncc2)cc1,447 nM (active) and 200 nM (active),
Nc1cc(-c2nn[nH]n2)ccc1F,inactive,
C[C@H](O)[C@H](O)[C@@H]1CNc2nc(N)[nH]c(=O)c2N1,inactive,
CCC(=O)Nc1cc2c(cc1C(=O)c1ccccc1)OCCO2,25.1 µM (active),
O=C(Oc1ccccc1[N+](=O)[O-])c1cccnc1,20 µM (active),
CSc1ccc(CNc2ccc(C)c(C)c2)cc1,0.891 µM (active),
Cc1ccccc1C(=O)N/N=C/c1ccncc1,12.6 µM (active),
CCN1C/C(=C\c2cccc(C)c2)c2nc3ccccc3c(C(=O)O)c2C1,inactive,
COc1cccc(/C=N/NC(=O)c2c(-c3ccccc3)noc2C)c1,inactive,
O=C(CNC(=O)c1ccccc1)NCC(=O)OCc1ccc(Cl)cc1,inactive,
O=C1C2[C@@H](c3ccccc3)N[C@@H](c3ccccc3)C1[C@H](c1ccccc1)N[C@H]2c1ccccc1,,-18.6% [at 11.4 µM] (inactive)
Cc1cc(C(=O)OC2CCOC2=O)c2ccccc2n1 (centres undefined),2.82 µM (active),
CN(C)CC[C@@H](c1ccccc1)c1ccccn1,inactive,
COc1ccc(/C=C2\SC(=O)N(CCNC(=O)C3CC(=O)N(c4ccccc4)C3)C2=O)cc1 (centres undefined),inactive,
CCOc1c2ccc(C(=O)NCCc3cccs3)cc2nn1CC,8.91 µM (active),
CCC(C)c1ccc(Nc2ncccc2C#N)cc1 (centres undefined),5.01 µM (active),

Structure (SMILES),AC50,"activity, negative = inhibition"
Cc1ccc(-c2csc(NC(=S)NC(=O)/C=C/c3ccco3)n2)cc1,5.62 µM (active),
CC1=C(C#N)C(Nc2ccc(Cl)cn2)(C(F)(F)F)C(=O)N1 (centres undefined),inactive,
O=C(O)C1CCCCC1C(=O)Nc1cc(Cl)ccc1Cl (centres undefined),inactive,
CC1(C)CCC2=C(O1)c1ccccc1C(=O)C2=O,3.98 µM (active),
COc1ccccc1CNC(=O)CSc1nc2nc(C)cc(C)n2n1,inactive,
O=C(NC(C(=O)c1ccccc1)n1cnccc1=O)c1ccccc1 (centres undefined),inactive,
CCn1c(SCc2cccc(C)c2)nnc1-c1ccc(C)cc1,17.8 µM (active),
CC(=O)OCC(=O)[C@@]1(O)[C@H](C)C[C@@H]2[C@H]3CCC4=CC(=O)C=C[C@]4(C)[C@]3(F)[C@@H](O)C[C@@]21C,inactive,
O=C(O)c1nn(-c2ccc(Cl)cc2)c2c1C(=O)c1ccccc1C2=O,0.251 µM (active),
CC(=O)c1cc2ccccc2oc1=O,0.2 µM (active),
CC(C)Sc1cc(N2CCCC2)nc(-c2ccc(F)cc2)n1,0.631 µM (active),
Cc1ccc(CC(=O)N2CC(C)OC(C)C2)cc1 (centres undefined),inactive,
Cc1cccc(CSc2cccc3cccnc23)c1,2 µM (active),
CC(C)[C@@H]1NC(=O)[C@H](CCCCN)NC(=O)[C@H](Cc2c[nH]c3ccccc23)NC(=O)[C@H](Cc2ccc(O)cc2)NC(=O)[C@H](C)N(C)C(=O)[C@H](Cc2ccccc2)NC1=O,inactive,
Clc1ccc(-n2nnnc2CN2CCOCC2)cc1,7.08 µM (active),
CC(C)CC(C(=O)NCC1CCCO1)N(C(=O)Cn1nnc(-c2ccc(F)cc2)n1)c1ccccc1F (centres undefined),inactive,
Cc1nc(SCC(=O)Nc2c(C)nn(C)c2C)c2cnn(-c3ccccc3)c2n1,inactive,
N#Cc1cccc(-c2cncnc2NCc2cccnc2)c1,5.01 µM (active),
O=c1c2ccccc2nnn1CSc1nnc(COc2ccc(Cl)cc2)n1Cc1ccco1,3.16 µM (active),
CN(C(=O)c1cnc(N2CCN(c3ncccn3)CC2)c2ccccc12)c1ccc(Cl)cc1,15.8 µM (active),

Structure (SMILES),AC50,"activity, negative = inhibition"
CCC(C)(C)N=C(NC#N)Nc1cccnc1,12.6 µM (active),
CC(C)c1cccc2c([Si](C)(C)C)c3c(nc12)-c1cccc(=O)n1C3,15.8 µM (active),
O=C(Nc1ccccc1Cl)c1ccn[nH]1,0.794 µM (active),
O=C(Nc1cccc2cccnc12)[C@@H]1[C@@H](C(=O)O)[C@H]2CC[C@@H]1O2,,-11% [at 11.4 µM] (inactive)
Cc1ccn2c(NC(=O)c3ccccc3)c(-c3cccs3)nc2c1,22.4 µM (active),
CN1CC[C@@]2(CCCN(C(=O)c3cc(C(F)(F)F)cc(C(F)(F)F)c3)C2)C1,inactive,
CCCS(=O)(=O)N1CCCC(C(=O)NCCCN2CCN(c3ccccc3F)CC2)C1 (centres undefined),inactive,
COc1ccc(O[C@H]2C=C[C@@H](c3ccccc3)O[C@@H]2CO/N=C(\C)CCN2CCCc3nc(C)c(C)cc32)cc1,,-4.49% [at 11.4 µM] (inactive)
COc1ccc2cc3[n+](cc2c1OC)CCc1cc2c(cc1-3)OCO2,5.01 µM (active),
[O-][N+]1(CC[N+]2([O-])CCCCC2)CCCCC1,,-3.29% [at 11.4 µM] (inactive)
CCOc1ccc(C2=[N+]([O-])C(C)(C)N(O)C2(C)C)cc1,inactive,
O=C1C(Cl)=C(Nc2ccc(S(=O)(=O)Nc3ccccn3)cc2)C(=O)c2ccccc21,3.16 µM (active),
Cc1cccc(CNc2ccnc(-c3cccnc3)n2)c1,0.126 µM (active),
O=C(/C=C\C=C/c1ccc2c(c1)OCO2)N1CCCCC1,3.16 µM (active),
Cc1ccc(NC(=O)CN2C(=O)S/C(=C\c3cccn3C)C2=O)cc1,inactive,
Cc1ccc(-n2c(O)c(/C=N/n3cnnc3)c3ccccc3c2=O)cc1,17.8 µM (active),
CCC(=O)Nc1cccc(NC(=O)c2cccc([N+](=O)[O-])c2)c1,7.08 µM (active),
Cc1ccccc1C(C(=O)NC1CCCC1)N(C(=O)Cc1cccs1)c1ccc2c(c1)OCCO2 (centres undefined),inactive,
Cc1cc(C(C)(C)C)c(O)c(C)c1CC1=NCCN1,inactive,
